The campaign covered roughly 420,000 compounds. About 64,000 (15%) were called active. Roughly 27% stayed inconclusive and do not appear here. Calls follow the shape of the dose curve; as a rule, active = well fitted inhibition curve with a large enough effect; inconclusive = small, poorly fitted or top-dose-only effect; inactive = flat fitted curve, though single readings scatter. Only a sample is shown.
Assay: qHTS for Inhibitors of human tyrosyl-DNA phosphodiesterase 1 (TDP1): qHTS in cells in absence of CPT; also: nearly all actives have a fitted effect of over 55% in size
Settings: DT40 Tdp1-/- hTDP1 cells, no CPT, ATP luminescence, 48 h; activity change, negative = growth inhibition: at 46.2 µM (top of the series)
Outline: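 Camptothecin absent (DMSO only). Human TDP1-complemented DT40 knockout cells, 400 cells/well, 37 °C for minimum 48 hr; ATP measured via CellTiter-Glo, 30 min dark incubation, luminescence.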
% is scaled to controls: 0 for no effect and ±100 for the full control effect; potency is read from the fitted curve at half-maximal effect.

SMILES | activity change, negative = growth inhibition | Potency
Cc1cc(NC(=O)CSCc2nc(-c3cccc(Cl)c3)oc2C)no1 | 3.73% (inactive) | 
CC12CN(NC(=O)c3ccc(Cl)cc3)C3(C#N)CC1CCC23C (stereo unspecified) | -7.9% (inactive) | 
Cc1cccc(OCC(=O)N(Cc2ccc(C(C)C)cc2)Cc2ccco2)c1C |  | 20.6 µM (active)
CCN(CC(=O)Nc1cccc(S(=O)(=O)N2CCCCC2)c1)Cc1ccccc1 |  | 23.1 µM (active)
Cc1ccc(NC(=O)c2cc3cc(C)ccc3n2C)cc1 | -21.4% (inactive) | 
CC(NC(=O)c1ccco1)c1ccc2c(c1)OCO2 (stereo unspecified) | 21.7% (inactive) | 
COCc1nnc(NC(=O)c2ccc3c(c2)OCO3)s1 | -3.94% (inactive) | 
Cc1ccc2nc(COc3cccc(NC(=O)Nc4ccc(C)c(Cl)c4)c3)cc(=O)n2c1 | -20.4% (inactive) | 
COc1ccc(C(=O)OCC(=O)Nc2ccc3[nH]c(=O)[nH]c3c2)c(OC)c1OC | -5.45% (inactive) | 
CC1Cc2ccccc2N1CC(=O)Nc1ccc(S(N)(=O)=O)cc1 (stereo unspecified) | -10.1% (inactive) | 
COc1ccc(CN2CCNC(=O)C2CC(=O)NCc2cn[nH]c2-c2ccccc2)c(F)c1 (stereo unspecified) | -16.8% (inactive) | 
Cn1c(SCC(=O)N2CCOCC2)nnc1-c1ccc2ncccc2c1 | -28.6% (inactive) | 
CCn1c(CNC(=O)c2ccco2)nnc1SCC(=O)Nc1cccc(F)c1 | 25.7% (inactive) | 
O=C(COC(=O)Cc1ccc([N+](=O)[O-])cc1)NC1CCCCCC1 | 21.9% (inactive) | 
CC1CCN(CCCn2c(SCC(=O)NC3CCCC3)nc3ccccc3c2=O)CC1 | 15.5% (inactive) | 
COc1cccc2[nH]c(C(=O)NCCc3ccccc3)cc12 | -2.24% (inactive) | 
COc1ccccc1NS(=O)(=O)c1ccc(C)c(C(=O)NNC(=O)c2csc(N3CCOCC3)n2)c1 | 0.22% (inactive) | 
CCCNS(=O)(=O)c1ccc(CCC(=O)NCc2cccnc2)cc1 | -2.63% (inactive) | 
O=C(N/N=C\c1cccc(Br)c1)c1ccccc1-n1cccc1 | -14% (inactive) | 
CC(C)(C)NC(=O)NCc1ccco1 | -7.35% (inactive) | 
CC(=O)Nc1ccc(/C=N/Nc2ccc(C(=O)c3c(C)cc4ccccn34)cc2[N+](=O)[O-])cc1 |  | 11.6 µM (active)
O=C(CSc1cccc2cccnc12)N/N=C/c1cccnc1 |  | 4.11 µM (active)

SMILES | activity change, negative = growth inhibition | Potency
CC(C)N(C(=O)Cn1cc(S(=O)(=O)CC(=O)N2CCOCC2)c2ccccc21)C(C)C | 15.3% (inactive) | 
CC(=O)Oc1ccc(C(C)=O)c2c1OCCO2 | -8.77% (inactive) | 
O=S1(=O)CC(N2CCN(Cc3ccccc3F)CC2)CN1Cc1cn(Cc2cccc(C(F)(F)F)c2)nn1 (stereo unspecified) |  | 16.4 µM (active)
CCCCCCCC(=O)OC(CN1CCCCCC1)CN1CCCC1=O (stereo unspecified) | -24.6% (inactive) | 
Cc1cccc(-n2c(Cc3cc(=O)[nH]c(=O)[nH]3)nnc2SC(C)C)c1 | -10.6% (inactive) | 
C[C@@H]1NC(=O)c2cc([N+](=O)[O-])cc(F)c2NCCC[C@@H](C(N)=O)NC(=O)[C@H](CC(N)=O)NC1=O | 15.3% (inactive) | 
O=[N+]([O-])c1cccc(/C([O-])=C(/C(=S)Nc2ccccc2F)[n+]2ccccc2)c1 | 2.94% (inactive) | 
Cc1c(CCO)sc[n+]1CC(=O)c1ccc2ccccc2c1 |  | 15.8 µM (active)
C=CCn1c(CCNC(=O)c2ccccc2F)nnc1SCC(=O)Nc1ccc(OC)cc1 | -22.4% (inactive) | 
O=C(O)C(NS(=O)(=O)c1cccc2nsnc12)c1ccccc1 (stereo unspecified) | 9.14% (inactive) | 
CCCS(=O)(=O)N1CCCC(C(=O)NCCN2CCCCC2C)C1 (stereo unspecified) | 9.41% (inactive) | 
COc1cc(OC)cc(/C(N)=N/O)c1 | 0.324% (inactive) | 
CC(C)(CNC(=O)c1cc(=O)[nH]c2ccccc12)N1CCOCC1 | -4.44% (inactive) | 
O=C1c2cccc3cccc(c23)C(=O)N1c1cccc(O)c1 | -6.3% (inactive) | 
CCOC(=O)c1ccc(-n2c(C)nc3c(cnn3-c3ccccc3C)c2=O)cc1 | -27.8% (inactive) | 
CCc1ccc(OC(C)C(=O)Nc2ccc(S(=O)(=O)Nc3cc(C)on3)cc2)cc1 (stereo unspecified) | -3.93% (inactive) | 
CC(C)/C=N/NC(=O)c1cc(Br)ccc1O | -12.7% (inactive) | 
Cc1nc2c(C(=O)NCc3ccc4c(c3)OCO4)c[nH]n2c(=O)c1Cc1ccccc1F | 12.6% (inactive) | 
CCn1cc(C(=O)NCCC(=O)NCCO)c(=O)c2cc3c(cc21)OCO3 | -3.37% (inactive) | 
Cc1ccc(C)c2[nH]c(=O)c(CCNC(=O)CC(C)C)cc12 | 2.3% (inactive) | 
O=C(Cc1ccc(-n2c(=O)c3sccc3n(Cc3ccc(F)cc3)c2=O)cc1)NCc1ccco1 |  | 18.4 µM (active)
CN(Cc1ccccc1)CC(O)COc1ccc(CNCc2cc3ccccc3s2)cc1 (stereo unspecified) |  | 29.1 µM (active)

SMILES | activity change, negative = growth inhibition | Potency
C=CCSc1nnc(NC(=O)c2ccc(NC(C)=O)cc2)s1 | 0.0104% (inactive) | 
COC(=O)C(NS(=O)(=O)c1ccc(F)cc1)c1ccccc1 (stereo unspecified) | -17.5% (inactive) | 
O=S1(=O)CSCS(=O)(=O)C1 | -12.9% (inactive) | 
CCCOc1ccccc1C1CC(=O)Nc2cc3c(cc21)OCO3 (stereo unspecified) |  | 1.84 µM (active)
COc1cccc(OC)c1C(=O)Nc1nnc(C(C)C)s1 | -11.6% (inactive) | 
CCOC(=O)c1ccc(NC(=O)Cn2c(=O)cc(C)c3c(C)nn(-c4cccc(F)c4)c32)cc1 |  | 18.4 µM (active)
Cc1ccnc(SCC(=O)Nc2cccc(S(=O)(=O)N3CCOCC3)c2)n1 | -27.1% (inactive) | 
Cc1coc2c1c(C)cc1oc(=O)c(CC(=O)NCC(=O)N[C@H](C(=O)O)C(C)C)c(C)c12 | 23.9% (inactive) | 
CCn1c(=O)cc(OCC(=O)NCCCN2CCN(c3cccc(Cl)c3)CC2)c2ccccc21 |  | 20.6 µM (active)
Cc1csc(NC(=O)CSc2nnc(-c3cccnc3)o2)n1 | 4.46% (inactive) | 
COc1ccc(-c2nc3ccccc3c(=O)n2CCc2ccc(O)cc2)cc1 |  | 9.2 µM (active)
Cc1c(S(=O)(=O)O)oc2c1C(=O)C(=O)c1c-2ccc2c1CCCC2(C)C | -8.76% (inactive) | 
O=C(Nc1ccc2cn[nH]c2c1)c1ccc(S(=O)(=O)N2CCOCC2)cc1 | -19.1% (inactive) | 
COc1ccc(CN2C(=O)C(CC(=O)NCCN3CCOCC3)CC(C(=O)N(C(C)C)C(C)C)=C2C)cc1 (stereo unspecified) | -2.68% (inactive) | 
C[C@@H]1CN([C@H](C)CO)C(=O)c2cc(NC(=O)NC3CCCCC3)ccc2O[C@H]1CN(C)S(C)(=O)=O | 1.34% (inactive) | 
CCCCCC(O)c1cccc(OCc2ccc3ccccc3n2)c1 (stereo unspecified) | -7.93% [at 4.12 µM] (inactive) | 
COC(=O)C1=C(C)OC(N)=C(C#N)C1c1cc(OC)ccc1OC (stereo unspecified) | -29.9% (inactive) | 
CCOCCCNC(=O)C(=O)NCCCOCC | -0.2% (inactive) | 
FC(F)(F)c1nnc2ccc(N3CCN(c4ccccc4)CC3)nn12 | -23.8% (inactive) | 
O=C(CN1CCN(S(=O)(=O)c2cc(Cl)ccc2Cl)CC1)c1ccc(O)c(O)c1 |  | 2.59 µM (active)
Cc1ccc(O)c(NC(=O)COc2cc(C)ccc2C)c1 | -27.4% (inactive) | 
Cc1cc(C2=NNC(=Nc3ccc(S(=O)(=O)N4CCOCC4)cc3)SC2)c(C)n1CC1CCCO1 (stereo unspecified) |  | 2.91 µM (active)

Source: PubChem BioAssay AID686978 (National Center for Advancing Translational Sciences (NCATS), 2013)
